Results as given in PubChem BioAssay AID1159580 (chemical genetic matrix, 2015).
Where “and” joins values, the source holds several entries; their conditions need not be identical. Equal entries are not always repeated. Among all 5,500 compounds or so, about 2,000 (36%) were called active. About 18% were inconclusive and are not listed. No stated cut-off is given here; in the data, active means normalized growth mostly below about 0.91 (no sharp cut-off); inconclusive means no clear call, values can overlap the other calls; inactive means mostly above about 0.92. The list shows a part of the results.

Test: chemical genetic growth profiling, strain panel (AID 1159580);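 further: tested at 20 µM; growth read once vehicle control cultures reached saturation at 30 °C; 1 = growth at the plate median or of vehicle wells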
Conditions: S. cerevisiae deletion strains, growth OD

Measured: normalized growth

C#CCCCCCCCCCCCC(O)CC(O)CO (configuration not stated)
1.03 (inactive) and 0.819 (active): locus YJL095W, strain BCK1, stronger effect = lower value
0.999 (inactive) and 0.85 (active): locus YHR030C, strain SLT2, stronger effect = lower value
inactive: locus YAL013W, strain DEP1, stronger effect = lower value 1 | locus YAL021C, strain ccr4, stronger effect = lower value 0.979 | locus YAL026C, strain drs2, stronger effect = lower value 0.992 | locus YAL030W, strain snc1, stronger effect = lower value 0.99 | locus YBL061C, strain skt5, stronger effect = lower value 0.987 | locus YBR009C, strain hhf1, stronger effect = lower value 0.991 | locus YBR021W, strain FUR4, stronger effect = lower value 0.974 | locus YBR023C, strain chs3, stronger effect = lower value 0.983 | locus YBR171W, strain sec66, stronger effect = lower value 0.999 | locus YBR229C, strain ROT2, stronger effect = lower value 1 | locus YBR231C, strain swc5, stronger effect = lower value 0.993 | locus YBR279W, strain paf1, stronger effect = lower value 0.995 | locus YCL011C, strain gbp2, stronger effect = lower value 0.988 | locus YCL016C, strain dcc1, stronger effect = lower value 0.97 | locus YCL029C, strain bik1, stronger effect = lower value 1.01 | locus YCL061C, strain MRC1, stronger effect = lower value 0.979 | locus YCL069W, strain vba3, stronger effect = lower value 0.992 | locus YCR088W, strain abp1, stronger effect = lower value 0.985 | locus YDL005C, strain med2, stronger effect = lower value 0.974 | locus YDL035C, strain GPR1, stronger effect = lower value 0.984 | locus YDL040C, strain nat1, stronger effect = lower value 0.988 | locus YDL074C, strain BRE1, stronger effect = lower value 0.988 | locus YDL101C, strain DUN1, stronger effect = lower value 1.01 | locus YDL134C, strain PPH21, stronger effect = lower value 0.995 | locus YDL185W, strain tfp1, stronger effect = lower value 1.01 | locus YDL192W, strain arf1, stronger effect = lower value 1 | locus YDR001C, strain nth1, stronger effect = lower value 0.982 | locus YDR069C, strain doa4, stronger effect = lower value 0.994 | locus YDR101C, strain arx1, stronger effect = lower value 0.987 | locus YDR137W, strain rgp1, stronger effect = lower value 0.986 | locus YDR150W, strain NUM1, stronger effect = lower value 0.999 | locus YDR159W, strain sac3, stronger effect = lower value 1 | locus YDR162C, strain NBP2, stronger effect = lower value 1.03 | locus YDR195W, strain ref2 0.986 | locus YDR297W, strain sur2, stronger effect = lower value 0.988 | locus YDR318W, strain mcm21, stronger effect = lower value 1.01 | locus YDR334W, strain swr1, stronger effect = lower value 0.991 | locus YDR335W, strain msn5, stronger effect = lower value 0.988 | locus YDR388W, stronger effect = lower value 0.999 | locus YDR392W, strain spt3, stronger effect = lower value 0.877 | locus YDR502C, strain sam2, stronger effect = lower value 1 | locus YEL003W, strain gim4, stronger effect = lower value 0.98 | locus YEL037C, strain rad23, stronger effect = lower value 0.995 | locus YEL061C, strain CIN8 (second series), stronger effect = lower value 0.986 | locus YEL061C, strain CIN8, stronger effect = lower value 0.997 | locus YER015W, strain faa2, stronger effect = lower value 0.972 | locus YER016W, strain bim1, stronger effect = lower value 0.989 | locus YER110C, stronger effect = lower value 1 | locus YER111C, strain swi4, stronger effect = lower value 0.971 | locus YER155C, strain BEM2 (second series), stronger effect = lower value 0.953 | locus YER155C, strain BEM2, stronger effect = lower value 1.01 | locus YER167W, strain BCK2, stronger effect = lower value 0.998 | locus YFR010W, strain ubp6, stronger effect = lower value 0.993 | locus YGL078C, strain dbp3, stronger effect = lower value 1.02 | locus YGL086W, strain mad1, stronger effect = lower value 1.01 | locus YGL167C, strain pmr1, stronger effect = lower value 0.983 | locus YGL173C, strain kem1, stronger effect = lower value 0.983 | locus YGL227W, strain vid30, stronger effect = lower value 0.993 | locus YGL240W, strain doc1, stronger effect = lower value 1 | locus YGL248W, strain PDE1, stronger effect = lower value 0.997 | locus YGL253W, strain hxk2, stronger effect = lower value 0.991 | locus YGR078C, strain PAC10, stronger effect = lower value 0.981 | locus YGR135W, strain pre9, stronger effect = lower value 0.992 | locus YGR229C, strain SMI1, stronger effect = lower value 1.07 | locus YGR252W, strain gcn5, stronger effect = lower value 0.993 | locus YHR013C, strain ard1, stronger effect = lower value 0.939 | locus YHR027C, strain rpn1, stronger effect = lower value 0.984 | locus YHR079C, strain IRE1 (second series), stronger effect = lower value 1 | locus YHR094C, strain hxt1, stronger effect = lower value 1.01 | locus YHR129C, strain ARP1, stronger effect = lower value 0.996 | locus YHR142W, strain chs7, stronger effect = lower value 0.96 | locus YHR200W, strain rpn10, stronger effect = lower value 1.01 | locus YIL066C, strain RNR3, stronger effect = lower value 0.983 | locus YIL073C, strain SPO22, stronger effect = lower value 1.03 | locus YIL125W, strain kgd1, stronger effect = lower value 1.03 | locus YIR030C, strain dcg1, stronger effect = lower value 1 | locus YJL092W, strain hpr5, stronger effect = lower value 0.98 | locus YJL095W, strain BCK1 (second series), stronger effect = lower value 0.985 | locus YJL115W, strain asf1, stronger effect = lower value 0.968 | locus YJL129C, strain trk1, stronger effect = lower value 0.963 | locus YJL134W, strain LCB3, stronger effect = lower value 1.03 | locus YJL154C, strain vps35, stronger effect = lower value 0.976 | locus YJL164C, strain tpk1, stronger effect = lower value 0.982 | locus YJL166W, strain qcr8, stronger effect = lower value 0.98 | locus YJL168C, strain set2, stronger effect = lower value 1.01 | locus YJL187C, strain SWE1 (second series), stronger effect = lower value 0.992 | locus YJL187C, strain SWE1, stronger effect = lower value 0.979 | locus YJR043C, strain POL32, stronger effect = lower value 0.989 | locus YJR066W, strain TOR1, stronger effect = lower value 0.835
active: locus YHR079C, strain IRE1, stronger effect = lower value 0.782
